A short description of experiment [1]: ATG_CRE_CIS: Attagene CIS-FACTORIAL HepG2 Assay for human cAMP Responsive Element (CRE) binding protein 3 (AID 2282926). Particulars: HepG2 CRE cis-reporter, Attagene multiplexed mRNA; actives raise or lower the signal. In short, it runs like this:
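Capillary electrophoresis of 6-FAM-labelled, HpaI-digested PCR products quantified reporter transcripts. These came from HepG2 transiently transfected with cis-element reporters and exposed to test chemicals for 24 hours, with DMSO defining baseline activity.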

Experiment [2] concerns the target CCAAT/enhancer-binding protein beta (Homo sapiens) (UniProt P17676). As to the kind of experiment: ATG_C_EBP_CIS: Attagene CIS-FACTORIAL HepG2 Assay for human CCAAT/Enhancer Binding Protein (C/EBP) beta (AID 2282927). Particulars: HepG2 Attagene cis-factorial transcription factor reporter; actives raise or lower the signal. An outline of the steps: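 Following a 24 h incubation with test chemical, transfected HepG2 cells yielded RNA whose reporter transcripts were quantified by RT-PCR and fluorescent capillary electrophoresis, with DMSO serving as baseline for bidirectional fitting.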

Experiment [3] is described as follows: ATG_CMV_CIS: Attagene CIS-FACTORIAL HepG2 Assay for human CMV (Internal Marker) (AID 2282928).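 Further: endpoint acts as a background internal control marker rather than a target.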 Particulars: HepG2 CMV promoter reporter, transcription factor profiling; actives raise or lower the signal. An outline of the steps: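 Fluorescence intensity of RT-PCR-derived reporter fragments, resolved by capillary electrophoresis, gives the signal. HepG2 liver cells bearing transfected cis-element reporters were treated 24 h; activity in either direction was fit relative to DMSO-treated controls.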

Experiment [4] in a line: ATG_DR4_LXR_CIS: Attagene CIS-FACTORIAL HepG2 Assay for human Liver X Receptor (LXR), DR4 submotif (AID 2282929). Particulars: HepG2 Attagene DR4 cis-reporter, mRNA transcription; actives raise or lower the signal. An outline of the steps: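 Cells were transfected with multiple reporter transcription units, exposed to chemicals for 24 hours, then lysed for RNA. Reporter mRNA induction was measured by RT-PCR with capillary electrophoresis detection and fitted in both directions relative to DMSO.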

Experiment [5] deals with Aryl hydrocarbon receptor (Homo sapiens) (UniProt P35869). Briefly: ATG_Ahr_CIS: Attagene CIS-FACTORIAL HepG2 Assay for human Aryl Hydrocarbon Receptor (Ahr) (AID 2282930). Conditions: HepG2 AhR cis-factorial reporter transcription; actives raise or lower the signal. In short, it runs like this:
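Values derive from bidirectional fitting against DMSO negative control. Underlying signal: cis-element reporter mRNA in transiently transfected HepG2, harvested 24 h post-dose and measured by RT-PCR plus capillary electrophoresis.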

The nature of experiment [6]: ATG_AP_1_CIS: Attagene CIS-FACTORIAL HepG2 Assay for human Activator Protein 1 (AP-1) (AID 2282931). Particulars: HepG2 Attagene cis-factorial AP-1 reporter mRNA; actives raise or lower the signal. An outline of the steps:
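Endogenous transcription-factor activity in human HepG2 liver cells is read through a cis-promoter reporter transcript, sampled 24 h after dosing. Detection uses RT-PCR with capillary electrophoresis; values come from bidirectional fitting relative to DMSO.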

Experiment [7] in a line: ATG_AP_2_CIS: Attagene CIS-FACTORIAL HepG2 Assay for human Activator Protein 2 (AP-2) (AID 2282932). Particulars: HepG2 AP-2 cis-reporter, Attagene transcription factor profiling; actives raise or lower the signal. An outline of the steps:
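Assay in transfected HepG2 with promoter-regulated reporters, 24 h incubation after dosing. Signal is reporter mRNA fluorescence (RT-PCR, capillary electrophoresis), analysed for both increases and decreases relative to DMSO controls.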

Experiment [8] in a line: ATG_BRE_CIS: Attagene CIS-FACTORIAL HepG2 Assay for human Bone Morphogenetic Protein (BMP) Response Element (BRE) (AID 2282933). Conditions: HepG2 BMP response element reporter, Attagene transcription factor profiling; actives raise or lower the signal. An outline of the steps: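 A HepG2 multiplex reporter system measured inducible reporter mRNA 24 h post-dosing. Detection: RT-PCR, 6-FAM primer extension, HpaI digestion, capillary electrophoresis. Activity fitted bidirectionally relative to DMSO.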

In experiment [9] the target is Retinoic acid receptor alpha (Homo sapiens) (UniProt P10276). As to the kind of experiment: ATG_DR5_RAR_CIS: Attagene CIS-FACTORIAL HepG2 Assay for human Retinoic Acid Receptor Alpha (RARE), DR5 submotif (AID 2282934).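 On AC50: reporter responds to endogenous RAR alpha beta and gamma in HepG2 not RARA alone.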 Particulars: HepG2 Attagene cis-factorial RARE DR5 reporter, mRNA; actives raise or lower the signal. An outline of the steps:
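Endpoint fitted in both directions relative to DMSO as negative control. It reflects DR5 cis-element reporter mRNA induction in transiently transfected HepG2 cells, measured 24 h after dosing through RT-PCR and fluorescent capillary electrophoresis.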

Experiment [10] addresses Transcription factor E2F1 (Homo sapiens) (UniProt Q01094). Briefly: ATG_E2F_CIS: Attagene CIS-FACTORIAL HepG2 Assay for human E2F Transcription Factor 1 (AID 2282935). Conditions: HepG2 Attagene cis-reporter, E2F reporter RNA transcripts; actives raise or lower the signal. An outline of the steps: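 In this cis-factorial format, endogenous factor activity drives transfected reporters in HepG2; transcripts collected at 24 h are quantified by fluorescence after RT-PCR and capillary separation.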

SMILES strings stand for the structures. Activity calls are given as the source filed them. How the source made its calls: active means hit-call score of the fitted dose curve at least 0.9, where 1 is the maximum; inactive means score below 0.9.

CCAAT/enhancer-binding protein beta (Homo sapiens), sequence (P17676 whole entry, looked up): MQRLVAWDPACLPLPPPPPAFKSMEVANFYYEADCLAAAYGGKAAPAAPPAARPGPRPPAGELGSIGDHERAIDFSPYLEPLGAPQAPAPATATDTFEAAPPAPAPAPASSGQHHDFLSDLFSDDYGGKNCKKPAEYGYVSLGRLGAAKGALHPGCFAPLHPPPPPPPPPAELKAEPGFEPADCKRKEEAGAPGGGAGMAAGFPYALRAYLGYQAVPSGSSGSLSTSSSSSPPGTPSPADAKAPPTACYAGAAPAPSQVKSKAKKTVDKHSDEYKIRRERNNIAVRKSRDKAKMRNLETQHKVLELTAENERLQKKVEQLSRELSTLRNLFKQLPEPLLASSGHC
Retinoic acid receptor alpha (Homo sapiens), sequence (P10276 whole entry, looked up): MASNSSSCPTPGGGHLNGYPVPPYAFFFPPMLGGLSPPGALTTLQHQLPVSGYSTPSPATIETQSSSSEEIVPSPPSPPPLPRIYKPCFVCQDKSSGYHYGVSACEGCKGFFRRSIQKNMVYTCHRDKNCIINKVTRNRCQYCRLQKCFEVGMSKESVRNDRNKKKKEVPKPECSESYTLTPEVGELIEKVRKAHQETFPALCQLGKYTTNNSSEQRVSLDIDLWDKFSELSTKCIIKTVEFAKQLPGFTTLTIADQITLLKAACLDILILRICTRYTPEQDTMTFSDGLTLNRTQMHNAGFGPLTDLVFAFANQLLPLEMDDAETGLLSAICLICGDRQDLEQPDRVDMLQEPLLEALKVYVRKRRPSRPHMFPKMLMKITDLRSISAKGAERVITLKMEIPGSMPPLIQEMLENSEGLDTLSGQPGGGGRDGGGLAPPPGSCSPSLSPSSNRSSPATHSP
Transcription factor E2F1 (Homo sapiens), sequence (Q01094 whole entry, looked up): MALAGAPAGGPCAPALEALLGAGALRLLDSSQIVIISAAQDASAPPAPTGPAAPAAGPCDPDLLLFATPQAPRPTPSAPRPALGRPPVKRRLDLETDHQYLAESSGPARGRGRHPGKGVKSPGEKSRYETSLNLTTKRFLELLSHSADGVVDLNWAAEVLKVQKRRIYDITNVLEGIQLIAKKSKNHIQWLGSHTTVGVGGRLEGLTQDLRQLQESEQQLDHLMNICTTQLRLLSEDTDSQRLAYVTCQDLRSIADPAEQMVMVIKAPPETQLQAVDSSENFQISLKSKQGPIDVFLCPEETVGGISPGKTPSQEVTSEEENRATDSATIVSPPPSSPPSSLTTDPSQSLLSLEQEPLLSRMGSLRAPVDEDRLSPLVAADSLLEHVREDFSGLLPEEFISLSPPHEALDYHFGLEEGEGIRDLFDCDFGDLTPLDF
Aryl hydrocarbon receptor (Homo sapiens), sequence (P35869 whole entry, looked up): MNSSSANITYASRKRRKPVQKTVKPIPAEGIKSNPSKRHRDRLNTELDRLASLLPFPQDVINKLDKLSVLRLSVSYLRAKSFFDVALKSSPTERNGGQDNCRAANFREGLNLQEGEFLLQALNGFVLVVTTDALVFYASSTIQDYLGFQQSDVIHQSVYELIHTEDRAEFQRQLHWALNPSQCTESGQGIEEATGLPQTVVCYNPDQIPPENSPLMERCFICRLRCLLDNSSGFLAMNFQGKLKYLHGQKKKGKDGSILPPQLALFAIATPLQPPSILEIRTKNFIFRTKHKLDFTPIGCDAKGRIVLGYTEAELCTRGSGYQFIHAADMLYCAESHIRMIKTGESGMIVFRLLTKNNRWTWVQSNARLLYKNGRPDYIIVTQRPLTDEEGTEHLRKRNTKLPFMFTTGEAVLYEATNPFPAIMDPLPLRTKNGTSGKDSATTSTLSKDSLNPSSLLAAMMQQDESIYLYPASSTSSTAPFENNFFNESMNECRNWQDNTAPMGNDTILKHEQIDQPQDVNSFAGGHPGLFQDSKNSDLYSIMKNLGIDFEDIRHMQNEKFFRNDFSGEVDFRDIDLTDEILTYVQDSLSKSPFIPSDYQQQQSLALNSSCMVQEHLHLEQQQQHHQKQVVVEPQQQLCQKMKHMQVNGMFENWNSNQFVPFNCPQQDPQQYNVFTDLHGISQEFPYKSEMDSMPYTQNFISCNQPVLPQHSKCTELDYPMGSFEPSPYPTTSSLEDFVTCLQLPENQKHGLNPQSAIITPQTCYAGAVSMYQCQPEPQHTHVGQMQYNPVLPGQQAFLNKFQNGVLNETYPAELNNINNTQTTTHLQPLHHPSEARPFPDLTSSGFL

On to `C1CCOC1`, for which the molecule was called inactive in [1], in experiment [2], in experiment [3], in experiment [4], in experiment [5] and in experiment [6]. In addition, the call in experiment [7], in experiment [8], in experiment [9] and in experiment [10] was inactive.
Take `COc1ccc(CCO)cc1`: the outcome in experiment [1], in experiment [2], in [3], in [4], in [5] and in experiment [6] was inactive. In addition, the molecule was classed as inactive in experiment [7], in experiment [8], in [9] and in experiment [10].
One may read the AC50 as the concentration at which the activity in the assay is half-maximal. As to `Nc1ccc(NCCO)c([N+](=O)[O-])c1`, the molecule was called inactive in experiment [1], in [2], in experiment [3], in [4], in [6] and in [7]. The molecule was classed as inactive in experiment [8], in experiment [9] and in [10]. The AC50 in experiment [5] was 7.19 µM (active).
For the molecule `O=C(O)c1cccnc1C(=O)O`, the outcome in [1], in experiment [2], in experiment [3], in [4], in [5] and in [6] was inactive. Also, the molecule was classed as inactive in experiment [7], in experiment [8], in [9] and in [10].
As for `C=CCCCCCCCCCC`, the outcome in experiment [1], in [2], in experiment [3], in experiment [4], in [5] and in experiment [6] was inactive. Also, the call in [7], in [8], in experiment [9] and in experiment [10] was inactive.
For the molecule `CC(=O)C1(C)CC2=C(CCCC2(C)C)CC1C` (stereo not given), the result in experiment [1], in [2], in experiment [8] and in experiment [10] was inactive. Further, the AC50 in [3] was 76.8 µM (active); in [4] it was 179 µM (active); in [5], 126 µM (active); in experiment [6], 93.3 µM (active); in experiment [7], 76.1 µM (active); in experiment [9], 100 µM (active).
With `C=C(C)CNCC`, the molecule was called inactive in experiment [1], in experiment [2], in [3], in experiment [4], in experiment [5] and in experiment [6]. The result in [7], in experiment [8], in experiment [9] and in experiment [10] was inactive.
Consider `CC(C)c1ccccc1O`, for which the call in [1], in experiment [2], in [3], in [4], in [6] and in experiment [7] was inactive. The call in experiment [8], in experiment [9] and in experiment [10] was inactive. Moreover, in [5], the AC50 is 42.9 µM (active).
For `Cc1ccc(N)c(S(=O)(=O)O)c1`, the molecule was called inactive in [1], in experiment [2], in [3], in experiment [4], in experiment [5] and in experiment [6]. For the same molecule, the outcome in [7], in experiment [8], in experiment [9] and in experiment [10] was inactive.
For the molecule `O=c1[nH]c(=O)c2cn[nH]c2[nH]1`, the molecule was classed as inactive in experiment [1], in [2], in experiment [3], in [4], in [5] and in experiment [6]. The outcome in experiment [7], in [8], in experiment [9] and in experiment [10] was inactive.
For the molecule `CC(=O)C(C)O` (stereo not given), the molecule was called inactive in [1], in experiment [2], in [3], in experiment [4], in experiment [5] and in experiment [6]. Besides, the molecule was called inactive in experiment [7], in experiment [8], in experiment [9] and in [10].
For `C=CCN(CC=C)CC=C`, the molecule was classed as inactive in experiment [1], in experiment [2], in experiment [3], in experiment [4], in experiment [5] and in experiment [6]. Further, the call in [7], in experiment [8], in experiment [9] and in [10] was inactive.
For `Cc1ccc(-c2ccccc2)cc1`, the molecule was classed as inactive in experiment [1], in experiment [2], in [3], in experiment [4], in [5] and in experiment [6]. Also, the call in experiment [7], in experiment [8], in experiment [9] and in experiment [10] was inactive.
Take `CCOC(=O)c1ccc(N)cc1`: the result in experiment [1], in experiment [2], in experiment [3], in [4], in experiment [5] and in experiment [6] was inactive. In addition, the call in experiment [7], in experiment [8], in experiment [9] and in experiment [10] was inactive.
In the case of `NCC1CCCC(CN)C1` (stereo not given), the molecule was called inactive in experiment [1], in experiment [2], in [3], in experiment [4], in experiment [5] and in [6]. Besides, the molecule was called inactive in [7], in experiment [8], in experiment [9] and in experiment [10].
As for `CCCCCCCCC=CCCCCCCCC1=NCCN1CCO`, the molecule was called inactive in [1], in experiment [2], in experiment [5], in [7], in experiment [8] and in experiment [9]. In addition, the half-maximal activity concentration (AC50) in experiment [3] was 48.2 µM (active); in experiment [4], 40.6 µM (active); in experiment [6], 100 µM (active); in [10], 26.1 µM (active).
With `CCCCC(CC)(CO)CO`, the outcome in experiment [1], in experiment [2], in experiment [3], in [4], in experiment [5] and in [6] was inactive. Also, the molecule was classed as inactive in experiment [7], in experiment [8], in experiment [9] and in experiment [10].
Consider `OCC#CCO`, for which the call in experiment [1], in experiment [2], in experiment [3], in [4], in experiment [5] and in [6] was inactive. In addition, the outcome in experiment [7], in experiment [8], in experiment [9] and in experiment [10] was inactive.

For the origin of these results see PubChem BioAssay (EPA / NIEHS).
